From PubChem BioAssay AID720706 (Broad Institute, 2013)
About 5,500 (1.6%) of roughly 350,000 compounds were called active.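 How the source made its calls: active means significant combined selectivity score with lowered wild-type GFP, culture density cut under 30%, mutant RFP and density less affected; inactive means any of these conditions unmet.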 For the sample, actives were picked, then their nearest neighbours and some compounds at random.

Test: GFP drop in mixed WT/humanized-ribosome E. coli culture – GFP/RFP fluorescence, OD600, single point, bacterial rRNA inhibitor project, primary screen (AID 720706)
Conditions: E. coli WT GFP vs humanized-ribosome RFP mutants, 24 h; GFP signal change (wild-type ribosome): stronger effect = lower value, DMSO median 0, no signal -100; OD600 change: measured here: OD600 growth, DMSO median 0, no signal -100; RFP signal change: measured here: RFP humanized mutant strains, DMSO median 0, no signal -100, concentration not given here

Q: What does the source list for `COc1ccccc1NS(=O)(=O)c1ccc(C(=O)N2CCN(c3ccccc3O)CC2)cc1`?
A: GFP signal change (wild-type ribosome): -1.32% (inactive); OD600 change: -2.56%; RFP signal change: -0.007%

Q: Which GFP signal change (wild-type ribosome) does the source give for `Cc1ccc(N2C(=O)S/C(=C/c3cn(C)c4ccccc34)C2=O)cc1` here?
A: 5.23% (inactive)

Q: And the OD600 change?
A: 9.33%

Q: What about the RFP signal change of the same compound?
A: 6.02%

Q: For `Cc1cccc(C)c1NC(=O)CNC(=O)Cc1ccc(Br)cc1`, which GFP signal change (wild-type ribosome) is on record?
A: 8.56% (inactive)

Q: And the OD600 change?
A: 16.5%

Q: And the RFP signal change?
A: -1.39%

Q: Which results are given for `O=S(=O)(Cc1ccccc1)NCC[C@@H]1CC[C@@H](NS(=O)(=O)c2ccccc2)[C@@H](CO)O1`?
A: GFP signal change (wild-type ribosome): -0.181% (inactive); OD600 change: 0.151%; RFP signal change: 1.58%

Q: For `CCOC(=O)C1(C)NC(c2ccco2)C2C(=O)N(c3ccccc3)C(=O)C21` (stereo not drawn), which GFP signal change (wild-type ribosome) is on record?
A: 7.82% (inactive)

Q: What about the OD600 change of the same compound?
A: 18.6%

Q: And the RFP signal change?
A: 3.41%

Q: What does the source list for `COc1ccc(N(CC(=O)N2CCCCCC2)S(=O)(=O)c2ccccc2)cc1`?
A: GFP signal change (wild-type ribosome): -1.75% (inactive); OD600 change: -4.39%; RFP signal change: -2.53%

Q: For `C[C@H](CO)N1C[C@H](C)[C@H](CN(C)C(=O)Nc2ccc(C(F)(F)F)cc2)Oc2ccc(NS(=O)(=O)c3ccccc3)cc2CC1=O`, which GFP signal change (wild-type ribosome) is on record?
A: 2.52% (inactive)

Q: And the OD600 change?
A: -0.79%

Q: And the RFP signal change?
A: 1.4%

Q: With `CC(C)(C)c1ccc(Oc2ccc(N)cc2)cc1` as the compound, how does the GFP signal change (wild-type ribosome) read?
A: -34% (active)

Q: What about the OD600 change of the same compound?
A: -27.1%

Q: And the RFP signal change?
A: -4.06%

Q: Which results are given for `O=S1(=O)CC(N2CCN(Cc3ccccc3F)CC2)CN1Cc1cn(Cc2cccc(C(F)(F)F)c2)nn1` (stereo not drawn)?
A: GFP signal change (wild-type ribosome): -29.5% (active); OD600 change: -22.9%; RFP signal change: -2.53%

Q: With `COc1ccc(/C=C2\CCc3ccccc3C2=O)c(OC)c1OC` as the compound, how does the GFP signal change (wild-type ribosome) read?
A: -21.9% (active)

Q: And the OD600 change?
A: -16.9%

Q: And the RFP signal change?
A: -4.31%

Q: What does the source list for `Cc1noc(C)c1COc1ccc(C(=O)NCCOc2ccccc2)cc1`?
A: GFP signal change (wild-type ribosome): -5.24% (inactive); OD600 change: -2.29%; RFP signal change: -0.784%

Q: With `COc1ccc(Cn2c(=O)oc3ccccc32)cc1` as the compound, how does the GFP signal change (wild-type ribosome) read?
A: -5.68% (inactive)

Q: What about the OD600 change of the same compound?
A: 1.5%

Q: And the RFP signal change?
A: 2.85%

Q: With `CN(C)CCCNC(=O)C[C@H]1CC[C@H]2[C@@H](COC[C@H](O)CN2C(=O)c2ccncc2)O1` as the compound, how does the GFP signal change (wild-type ribosome) read?
A: 1.62% (inactive)

Q: What about the OD600 change of the same compound?
A: 1.82%

Q: What about the RFP signal change of the same compound?
A: -2.93%

Q: Which GFP signal change (wild-type ribosome) does the source give for `O=C(CSc1nnnn1-c1ccc(O)cc1)c1ccc(F)cc1` here?
A: -23.8% (inactive)

Q: What about the OD600 change of the same compound?
A: -18.1%

Q: What about the RFP signal change of the same compound?
A: -2.43%

Q: What does the source list for `CCc1nc2ccccc2c(C(=O)NCc2ccc(OC)cc2)c1C`?
A: GFP signal change (wild-type ribosome): -3.42% (inactive); OD600 change: -5.87%; RFP signal change: -3.53%

Q: Which results are given for `C[C@H](CO)N1C[C@H](C)[C@H](CN(C)C)Oc2ccc(NC(=O)c3ccncc3)cc2CC1=O`?
A: GFP signal change (wild-type ribosome): 2.76% (inactive); OD600 change: 14.2%; RFP signal change: 0.42%

Q: Which GFP signal change (wild-type ribosome) does the source give for `CCCNC(=O)N1C[C@H]2[C@@H](c3ccccc31)[C@H](CO)N2C(=O)NC(C)C` here?
A: 2.8% (inactive)

Q: What about the OD600 change of the same compound?
A: 10.8%

Q: What about the RFP signal change of the same compound?
A: 1.99%

Q: For `O=C(COc1ccc(Cl)cc1)NC(=S)Nc1ccccc1N1CCOCC1`, which GFP signal change (wild-type ribosome) is on record?
A: -9.68% (inactive)

Q: What about the OD600 change of the same compound?
A: -9.44%

Q: And the RFP signal change?
A: -2.65%

Q: With `COc1cccc(Cn2cc(/C=N/NC(=O)c3cc(O)cc(O)c3)c3ccccc32)c1` as the compound, how does the GFP signal change (wild-type ribosome) read?
A: -27.3% (active)

Q: And the OD600 change?
A: -17.9%

Q: And the RFP signal change?
A: 2.51%

Q: Which GFP signal change (wild-type ribosome) does the source give for `COc1ccc(C(=O)COC(=O)c2c(C)noc2C)cc1Cl` here?
A: 0.365% (inactive)

Q: What about the OD600 change of the same compound?
A: -1.69%

Q: And the RFP signal change?
A: 4.01%

Q: Which results are given for `CN1C[C@@H]2[C@H](c3ccccc31)[C@@H](CO)N2C(=O)Nc1ccccc1`?
A: GFP signal change (wild-type ribosome): -1.61% (inactive); OD600 change: -4.19%; RFP signal change: -0.289%

Q: Which GFP signal change (wild-type ribosome) does the source give for `C[C@H](CO)N1C[C@H](C)[C@@H](CN(C)C(=O)C2CC2)Oc2cc(C#CC(C)(C)O)ccc2S1(=O)=O` here?
A: 1.02% (inactive)

Q: What about the OD600 change of the same compound?
A: 10.5%

Q: What about the RFP signal change of the same compound?
A: -2.74%

Q: With `CCn1c(C)c(C)c2cc(C(=O)N3CCN(c4cccc(C)c4C)CC3)ccc21` as the compound, how does the GFP signal change (wild-type ribosome) read?
A: 13.4% (inactive)

Q: And the OD600 change?
A: -10.1%

Q: What about the RFP signal change of the same compound?
A: 8.15%

Q: What does the source list for `O=C(Nc1ccccc1F)N[C@@H]1C=C[C@H](CC(=O)N2CCCCC2)O[C@@H]1CO`?
A: GFP signal change (wild-type ribosome): 3.61% (inactive); OD600 change: 6.08%; RFP signal change: -0.341%

Q: Which GFP signal change (wild-type ribosome) does the source give for `CCc1cccc(C)c1N1C(=O)CN(Cc2ccccc2)C1=S` here?
A: 1.91% (inactive)

Q: And the OD600 change?
A: -44.9%

Q: And the RFP signal change?
A: -8.39%

Q: With `COc1ccc2c3c([nH]c2c1)[C@H](CO)N(Cc1cccc(F)c1)CC31CCN(CC2CC2)CC1` as the compound, how does the GFP signal change (wild-type ribosome) read?
A: 4.42% (inactive)

Q: And the OD600 change?
A: 4.76%

Q: What about the RFP signal change of the same compound?
A: -1.35%

Q: For `Cc1ccc(S(=O)(=O)N(C)C[C@@H]2OCCCC[C@@H](C)Oc3ccc(NC(=O)C4CCCCC4)cc3C(=O)N([C@H](C)CO)C[C@H]2C)cc1`, which GFP signal change (wild-type ribosome) is on record?
A: -2.75% (inactive)

Q: And the OD600 change?
A: -2.24%

Q: What about the RFP signal change of the same compound?
A: 1.84%

Q: With `CC(=O)Nc1ccc(CNc2nc(NCCN(C)C)nc3cc(-c4ccccc4)sc23)cc1` as the compound, how does the GFP signal change (wild-type ribosome) read?
A: -20.5% (active)

Q: And the OD600 change?
A: -5.3%

Q: And the RFP signal change?
A: 1.68%

Q: What does the source list for `Cn1cnc(S(=O)(=O)N2C[C@@H](O)COC[C@H]3O[C@H](CC(=O)N4CCN(c5ccccc5)CC4)CC[C@@H]32)c1`?
A: GFP signal change (wild-type ribosome): 9.71% (inactive); OD600 change: 22%; RFP signal change: -0.0733%

Q: What does the source list for `O=C(c1cccs1)N1CCC(c2nc3ccccc3s2)CC1`?
A: GFP signal change (wild-type ribosome): -27.6% (inactive); OD600 change: -25.9%; RFP signal change: 9.84%

Q: For `O=C(CCC(=O)c1cccs1)NC1CCCCCC1`, which GFP signal change (wild-type ribosome) is on record?
A: 13.3% (inactive)

Q: What about the OD600 change of the same compound?
A: 16.6%

Q: What about the RFP signal change of the same compound?
A: 0.589%

Q: For `CNC[C@@H]1Oc2ccc(NS(=O)(=O)c3c(C)noc3C)cc2CC(=O)N([C@@H](C)CO)C[C@@H]1C`, which GFP signal change (wild-type ribosome) is on record?
A: 1.9% (inactive)

Q: What about the OD600 change of the same compound?
A: 3.17%

Q: And the RFP signal change?
A: 1.62%

Q: For `COc1cccc(CN(C)CC(=O)NCc2ccccc2Cl)c1OC`, which GFP signal change (wild-type ribosome) is on record?
A: -25.4% (active)

Q: And the OD600 change?
A: -20.5%

Q: And the RFP signal change?
A: 1.05%

Q: For `Cc1cccc(CN2CCN(C3CN(Cc4cn(Cc5ccccc5F)nn4)S(=O)(=O)C3)CC2)c1` (stereo not drawn), which GFP signal change (wild-type ribosome) is on record?
A: 6% (inactive)

Q: What about the OD600 change of the same compound?
A: 11%

Q: What about the RFP signal change of the same compound?
A: -3.05%

Q: Which GFP signal change (wild-type ribosome) does the source give for `C[C@@H]1CN([C@@H](C)CO)S(=O)(=O)c2ccc(-c3cccc(C(=O)N(C)C)c3)cc2O[C@@H]1CN(C)C(=O)Nc1ccccc1` here?
A: -9.2% (inactive)

Q: And the OD600 change?
A: -5.97%

Q: What about the RFP signal change of the same compound?
A: -2.53%

Q: With `CCOc1ccc(NS(=O)(=O)c2ccc(C)c(C(N)=O)c2)cc1` as the compound, how does the GFP signal change (wild-type ribosome) read?
A: 2.05% (inactive)

Q: What about the OD600 change of the same compound?
A: 7.61%

Q: And the RFP signal change?
A: 0.34%

Q: With `Cc1cc(NC(=O)Nc2ccc(Cl)cc2)n(-c2ccccc2)n1` as the compound, how does the GFP signal change (wild-type ribosome) read?
A: -29.1% (inactive)

Q: And the OD600 change?
A: -32.4%

Q: What about the RFP signal change of the same compound?
A: 2.41%

Q: With `Oc1ccc(-n2nnnc2SCc2c(F)cccc2Cl)cc1` as the compound, how does the GFP signal change (wild-type ribosome) read?
A: -53.5% (inactive)

Q: And the OD600 change?
A: -72.8%

Q: What about the RFP signal change of the same compound?
A: -14.2%

Q: Which results are given for `CCOC(=O)C(=Cc1ccccc1)C(=O)c1ccccc1`?
A: GFP signal change (wild-type ribosome): -45.9% (active); OD600 change: -44.3%; RFP signal change: -8.34%

Q: With `CCCNC(=O)N1CC2(C1)[C@H](c1ccccc1)[C@@H](CO)N2C(=O)C1CC1` as the compound, how does the GFP signal change (wild-type ribosome) read?
A: 2.01% (inactive)

Q: What about the OD600 change of the same compound?
A: 4.92%

Q: And the RFP signal change?
A: -0.981%

Q: For `C[C@H](CO)N1C[C@H](C)[C@@H](CN(C)Cc2ccccc2)Oc2c(NC(=O)CCCCCC(=O)Nc3ccccc3N)cccc2C1=O`, which GFP signal change (wild-type ribosome) is on record?
A: -10% (inactive)

Q: What about the OD600 change of the same compound?
A: -16.3%

Q: And the RFP signal change?
A: 2.5%
